Measured values from ChEMBL document CHEMBL4513146, “CO-ADD screening of Karazin Kharkiv National University (Ukraine) compounds”.
Potency and affinity values are given separately.

Tests used:
Staphylococcus aureus = conditions: Concentration 32 ug.mL-1;; ASSAY_TEST Inhibition of Bacterial Growth; detection method Absorption (OD600); MEDIA CAMHB; plate type 384well; NBS; CORNING #3640; time 18 hr
Escherichia coli = conditions: Concentration 32 ug.mL-1;; ASSAY_TEST Inhibition of Bacterial Growth; detection method Absorption (OD600); MEDIA CAMHB; plate type 384well; NBS; CORNING #3640; time 18 hr

CC1CCCN(c2nccn3c(=O)n(CC(=O)Nc4ccc(F)cc4F)nc23)C1 (configuration not stated)
Inhibition (Staphylococcus aureus): -0.93%
Inhibition (Escherichia coli): -3.03%

CCCCn1c(=O)c2sccc2n2c(=O)n(CC(=O)N3CCC(Cc4ccccc4)CC3)nc12
Inhibition (Staphylococcus aureus): -14.82%
Inhibition (Escherichia coli): -3.89%

Cc1ccc(Sc2nccn3c(=O)n(CC(=O)Nc4ccc(C)cc4Br)nc23)c(C)c1
Inhibition (Staphylococcus aureus): 8.09%
Inhibition (Escherichia coli): -4.19%

CCCn1c(=O)c2sccc2n2c(CCC(=O)NC(C)C34CC5CC(CC(C5)C3)C4)nnc12 (configuration not stated)
Inhibition (Staphylococcus aureus): -5.57%
Inhibition (Escherichia coli): -7.36%

COc1cccc(-n2ccn3c(SCC(=O)NCc4ccc(C)cc4)nnc3c2=O)c1
Inhibition (Staphylococcus aureus): -1.77%
Inhibition (Escherichia coli): 2.15%

CC(C)c1nnc2c(SCC(=O)Nc3cccc(Cl)c3)nc3ccccc3n12
Inhibition (Staphylococcus aureus): 8.54%
Inhibition (Escherichia coli): 0%

COc1cc(NC(=O)Cn2nc3c4c5c(sc4ncn3c2=O)CCCC5)cc(OC)c1OC
Inhibition (Staphylococcus aureus): 7.91%
Inhibition (Escherichia coli): -3.63%

Cc1ccc(-c2ccc3nnc(CCC(=O)NCc4ccc(Br)cc4)n3n2)cc1
Inhibition (Staphylococcus aureus): 14.28%
Inhibition (Escherichia coli): 0.41%

O=S(=O)(c1ccc2nncn2c1)N(Cc1ccccc1F)c1ccc(F)c(F)c1
Inhibition (Staphylococcus aureus): -7.25%
Inhibition (Escherichia coli): -4.39%

O=C(CSc1nnc2c(=O)n(-c3ccc(Br)cc3)ccn12)c1c[nH]c2ccccc12
Inhibition (Staphylococcus aureus): 12.46%
Inhibition (Escherichia coli): -2.65%

COc1ccccc1N1CCN(C(=O)Cn2nc3c(Sc4cccc(C)c4)nccn3c2=O)CC1
Inhibition (Staphylococcus aureus): 5.8%
Inhibition (Escherichia coli): -4.78%

Cc1nnc2ccc(S(=O)(=O)N(Cc3cc(F)cc(F)c3)c3ccc(F)cc3)cn12
Inhibition (Staphylococcus aureus): 1.57%
Inhibition (Escherichia coli): -3.09%

Cc1ccc(NC(=O)Cn2nc3c4cc(-c5ccc(C)c(C)c5)nn4ccn3c2=O)cc1C
Inhibition (Staphylococcus aureus): 0.99%
Inhibition (Escherichia coli): -7.36%

COc1cccc(Sc2nc3ccccc3n3c(=O)n(CC(=O)Nc4ccc(Cl)cc4)nc23)c1
Inhibition (Staphylococcus aureus): 1.75%
Inhibition (Escherichia coli): -3.52%

CC(C)(C)S(=O)(=O)c1ccc2nn(CC(=O)Nc3ccc4c(c3)OCO4)c(=O)n2n1
Inhibition (Staphylococcus aureus): 14.6%
Inhibition (Escherichia coli): 0.97%

COC(=O)c1ccccc1NC(=O)Cn1nc2c(SC3CCCCC3)nccn2c1=O
Inhibition (Staphylococcus aureus): -10.07%
Inhibition (Escherichia coli): -11.96%

Cc1ccc(-c2cc3c4nn(CC(=O)Nc5ccc(C)c(Cl)c5)c(=O)n4ccn3n2)cc1C
Inhibition (Staphylococcus aureus): -5.06%
Inhibition (Escherichia coli): -1.24%

CCc1ccc(NC(=O)Cn2nc3c4cc(-c5ccc(C)c(C)c5)nn4ccn3c2=O)cc1
Inhibition (Staphylococcus aureus): 1.77%
Inhibition (Escherichia coli): -6.18%

Cc1ccc(-c2cc3c4nn(CC(=O)Nc5ccc(F)cc5)c(=O)n4ccn3n2)cc1C
Inhibition (Staphylococcus aureus): -6.62%
Inhibition (Escherichia coli): -8.95%

Cc1cccc(Oc2nccn3c(=O)n(CC(=O)N4CCN(c5ccccc5F)CC4)nc23)c1C
Inhibition (Staphylococcus aureus): -3.04%
Inhibition (Escherichia coli): -9.87%

Cc1ccc(Sc2nccn3c(=O)n(CC(=O)Nc4ccc(C)c(Cl)c4)nc23)c(C)c1
Inhibition (Staphylococcus aureus): 6.61%
Inhibition (Escherichia coli): -6.53%

COc1cc(NC(=O)Cn2nc3ccc(C(=O)NCc4ccccc4)cn3c2=O)cc(OC)c1OC
Inhibition (Staphylococcus aureus): -6.97%
Inhibition (Escherichia coli): -8.69%

Cc1cc(Nc2ccc(F)cc2)nc2nn(Cc3cccc(C#N)c3)c(=O)n12
Inhibition (Staphylococcus aureus): -3.76%
Inhibition (Escherichia coli): -11.43%

CCc1nnc2c(S(=O)(=O)N(Cc3cccc(F)c3)c3ccc(F)cc3)cccn12
Inhibition (Staphylococcus aureus): -7.77%
Inhibition (Escherichia coli): -5%

Cc1nnc2c(S(=O)(=O)N(Cc3ccc(F)cc3)c3ccc(C(C)C)cc3)cccn12
Inhibition (Staphylococcus aureus): -0.08%
Inhibition (Escherichia coli): -8.42%

C=Cc1ccc(Cn2nc3c(=O)n(-c4ccc(C)c(C)c4)ccn3c2=O)cc1
Inhibition (Staphylococcus aureus): 0.4%
Inhibition (Escherichia coli): 3.59%

O=C(Cn1nc2n(Cc3ccc(F)cc3)c(=O)c3ccccc3n2c1=O)Nc1ccc2c(c1)OCO2
Inhibition (Staphylococcus aureus): 15.06%
Inhibition (Escherichia coli): -3.01%

COc1ccccc1NC(=O)Cn1nc2c3cc(-c4ccc(C)c(C)c4)nn3ccn2c1=O
Inhibition (Staphylococcus aureus): 6.99%
Inhibition (Escherichia coli): 2.41%

COc1ccc(CN(c2cc(C)cc(C)c2)S(=O)(=O)c2cccn3cnnc23)cc1F
Inhibition (Staphylococcus aureus): -10.31%
Inhibition (Escherichia coli): -13.2%

C=Cc1ccc(CN(c2ccc3c(c2)OCO3)S(=O)(=O)c2ccc3nncn3c2)cc1
Inhibition (Staphylococcus aureus): 3.79%
Inhibition (Escherichia coli): -6.77%

CCOc1ccc(C(=O)CSc2nnc3c(=O)n(-c4ccc(Br)cc4)ccn23)cc1
Inhibition (Staphylococcus aureus): 15.75%
Inhibition (Escherichia coli): -1.32%
